Experimental data reported in PubChem BioAssay (NCATS).
Records with an inconclusive call do not appear. Active and inactive are the calls of the source. Calls come from the whole dose curve; as a rule, active = well fitted inhibition curve with a large enough effect; inconclusive = small, poorly fitted or top-dose-only effect; inactive = no such curve, though single readings can be large or run the other way.

These compounds were tested against Muscarinic acetylcholine receptor M1 (Rattus norvegicus) (UniProt P08482) (assay: qHTS Assay for Antagonists of Acetylcholine Muscarinic M1 Receptor: Kinetic Measurement of Intracellular Calcium Response (AID 943; note: nearly all actives have a fitted effect of over 75% in size)). Conditions: M1-expressing cells, kinetic intracellular calcium fluorescence; series mostly up to 35.3 µM; activity change, negative = inhibition: at the top concentration.
Sequence of Muscarinic acetylcholine receptor M1 (Rattus norvegicus) (P08482 whole entry, looked up): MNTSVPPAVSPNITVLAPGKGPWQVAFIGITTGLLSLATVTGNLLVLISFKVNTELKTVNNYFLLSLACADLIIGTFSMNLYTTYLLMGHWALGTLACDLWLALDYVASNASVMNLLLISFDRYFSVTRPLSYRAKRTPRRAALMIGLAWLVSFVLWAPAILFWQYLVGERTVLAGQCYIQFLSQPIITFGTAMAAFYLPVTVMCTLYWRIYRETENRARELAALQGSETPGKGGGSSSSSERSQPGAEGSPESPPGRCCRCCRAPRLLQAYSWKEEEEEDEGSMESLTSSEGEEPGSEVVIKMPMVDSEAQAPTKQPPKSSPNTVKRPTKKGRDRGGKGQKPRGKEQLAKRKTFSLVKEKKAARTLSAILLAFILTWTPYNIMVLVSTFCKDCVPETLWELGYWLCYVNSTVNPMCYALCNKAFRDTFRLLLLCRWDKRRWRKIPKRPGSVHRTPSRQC
Source text: NIH Molecular Libraries Screening Centers Network [MLSCN]
NIH Chemical Genomics Center [NCGC]
Acetylcholine muscarinic M1 receptor is a G-protein coupled receptor (GPCR) coupling to the Gq G protein. It is mainly expressed in brain and functionally related to the learning and memory processes. The agonists of this receptor have the potential for the treatment of Alzheimer's disease and cognitive impairments associated with Schizophrenia. Upon an activation of the M1 receptor, phosholipase C (PLC) is activated to produce inositol 1,4,5-trisphosphate (IP3) and diacyl glycerol (DAG) resulting in increase of intracellular free Ca2+ and activation of protein kinase C (PKC). The increase of intracellular calcium can be measured by the fluorescent calcium dyes, Fluo-3 and Fluo-4, using a fluorescence kinetic plate reader.
We have obtained a M1-CHO cell line transfected with rat acetylcholine M1 receptor and optimized a calcium assay with this cell line for compound screening as a counter-screen assay for other Gq-coupled GPCRs.
NCGC Assay Protocol Summary:
The CHO-M1 (CHO-M1) cell line transfected with the rat acetylcholine muscarinic M1 receptor was obtained from ATCC. The cells were maintained in call culture flasks with F12 Kaighn's media (Invitrogen) supplemented with 10 % FBS, 100 units/ml penicillin, 100 ug/ml streptomycin and 250 ug/ml geneticin (Invitrogen) at 37C, 5 % CO2 in a humidified atmosphere. At 90-95 % confluence, the cells were then detached in 15 ml […] % trypsin by 3 minutes incubation at 37C and centrifuged at 1000 RPM to remove the trypsin solution. The resulting cell pellet was resuspended in the cell freezing media containing 10 % DMSO (Invitrogen) at a density of 4 x 10^7 cells/ml. The aliquots of cells at 0.5 - 1 ml per vial were frozen down slowly at 1 degree C/min using a Cryo 1 degree C freezing container in the presence of isopropanol (Nalgene Nunc, Rochster, NY) overnight in a -80C freezer. The frozen cells were then transferred to liquid nitrogen for the storage up to one year.
The resuspended frozen cells were plated at 3 ul/well with 2000 cells in the black, tissue culture treated, clear bottom 1536-well plates. After overnight incubation at 37C, 5% CO2, 2.5 ul/well no-wash calcium dye (containing Fluo-4, BD Biosciences) were loaded and incubated at 37C, 5 % CO2 for 1 hour followed by a 10 min incubation with 20 nl compound in DMSO solution. The assay plates were then placed onto the kinetic fluorescence plate reader (FDSS-7000, Hamamatsu) for a measurement of the kinetic changes in intracellular free calcium. The basal fluorescence signal was measured for 6 times at 1 Hz followed by an addition of 1 ul of carbachol and continued 4 min measurement. The results were calculated as the maximal signal (peak) divided by the minimal signal (basal).
1536-well assay protocol:
(1) 3 ul/well containing 2000 M1-CHO cells in 1536 tissue culture treated black/clear bottom plate
(3) Add 1ul/well calcium dye (from no-wash calcium dye kit, BD Biosciences) containing […]
(4) Incubate 1 hour at 37C with 5% CO2
(5) Add 20 nl compound diluted in DMSO
(6) Incubate 10 minutes at the room temp
(7) Place the plate in FDSS-7000 instrument (Ex = 480 nm and […])
#- read the assay plate 6 times at 1 Hz for basal signal
#- add 1 ul/well EC80 carbachol (100 nM final)
#- continuously read the assay plate for 4 min at 1 Hz
Keywords: acetylcholine muscarinic M1 receptor, calcium kinetic assay, Fluo-4, high throughput screening, MLSMR, MLSCN, NIH Roadmap, qHTS and NCGC

Activity change, negative = inhibition, inactive:
Cc1ccccc1N1CCN(S(=O)(=O)C[C@@]23CC[C@H](C[C@H]2NC(=O)[C@@H](N)CCS(C)(=O)=O)C3(C)C)CC1 -38.8%
CCCCCCCCCCCCCCC/C=C\[C@H](O)[C@@H](NC(=O)CCCCCCCCCCCCC)OC (tested in a mixture with another compound) -41.7%
CN1CC[C@@]2(CCN3CCc4c(oc5ccccc45)[C@@H]3C2)N(C)C1=O -38.3%
OC[C@@H]1O[C@H](O)[C@@H](Cl)[C@H](O)[C@@H]1O -29.4%
CCCC[S@@](=N)(=O)CC[C@@H](N)C(=O)O -16.7%
OC[C@@H]1NC[C@@H](O)[C@@H](O)[C@H]1O -54.9%
COc1c2c(nc3ccccc13)O[C@@H]([C@@](C)(O)CO)C2 -25.6%
NC(N)=N[C@H](CCC(=O)O)C(=O)O -34.6%
Cc1nnc(SCC2=C(C(=O)O)N3C(=O)[C@@H](NC(=O)Cn4cnnn4)[C@@H]3SC2)s1 -55.3%
O=C(O)/C=C\[C@H](O)c1ccc(Cl)cc1 -32.3%
Nc1ncnc2c1nc(Br)n2[C@@H]1O[C@H]2COP(=O)(O)O[C@@H]2[C@H]1O -33.1%
CC(C)(C)c1onc(OCP(=O)(O)O)c1C[C@@H](N)C(=O)O -24.8%
N[C@@H]1C=CC=C(C(=O)O)C1 -3.63%
O=c1ccn([C@@H]2O[C@@H](COP(=O)(O)OP(=O)(O)O)[C@H](O)[C@@H]2O)c(=O)[nH]1 -13.7%
NC(=O)c1ncn([C@@H]2O[C@@H](CO)[C@@H](O)[C@H]2O)c1O -36.7%
CNC(=O)[C@@H]1O[C@@H](n2cnc3c(N)ncnc32)[C@@H](O)[C@H]1O 20.6%
CCCC[C@]1(C2CCCC2)Cc2cc(OCC(=O)O)c(Cl)c(Cl)c2C1=O -36.2%
OC[C@@H]1O[C@@H](n2cnc3c(NC4CCCCC4)ncnc32)[C@@H](O)[C@H]1O -12.3%
CN[C@]1(C)[C@@H]2CC[C@@H](C2)C1(C)C -30.8%
O=C1OC(=O)[C@@H]2[C@@H]1[C@@H]1CC[C@H]2O1 -37.7%
COc1ccccc1OC[C@H](O)CN1CCN(CC(=O)Nc2c(C)cccc2C)CC1 -19.1%
Nc1ncnc2c1ncn2[C@@H]1O[C@@H](C(=O)NC2CC2)[C@H](O)[C@@H]1O -41.5%
Nc1ccc(CCNc2ncnc3c2ncn3[C@@H]2O[C@@H](CO)[C@H](O)[C@@H]2O)cc1 -44.4%
Cc1ccccc1CNc1ncnc2c1ncn2[C@@H]1O[C@@H](CO)[C@H](O)[C@@H]1O -28.9%
C=C/C(C)=C/[C@]1(C)SC(=O)C(C)=C1O -37.5%
COc1cc2c(cc1O)CC[C@@H]1[C@@H]2CC[C@@]2(C)[C@H](O)CC[C@H]12 -35.1%
CC1(C)CCC(NC(=O)[C@H](N)CCC(=O)O)CC1 -45.3%
O=C1O/C(=C\Br)CC[C@@H]1c1cccc2ccccc12 -14.3%
N[C@H](CCC(=O)NCS(=O)(=O)O)C(=O)O -27.4%
CN(C)C(=O)/N=N\C(=O)N(C)C -18.9%
CCCCC[C@H](CC(=O)NO)C(=O)N[C@@H](C(=O)N1CCC[C@H]1CO)C(C)C -1.04%
COc1cc([C@H](O)CO)ccc1O -4.97%
C[C@H](O)[C@H](O)[C@@H]1CNc2nc(N)[nH]c(=O)c2N1 -28.9%
O=C(O)/C=C\c1cnc[nH]1 -23.4%
CN1[C@@H]2CC[C@H]1CC(NC(=O)c1nn(C)c3ccccc13)C2 (stereo not given in full) -42.8%
Nc1nc(Nc2ccccc2)nc2c1ncn2[C@@H]1O[C@@H](CO)[C@H](O)[C@@H]1O -33.8%
CC(=O)[C@@H]1CC[C@@H]2[C@@H]3CC=C4C[C@H](OS(=O)(=O)O)CC[C@@]4(C)[C@H]3CC[C@]21C -30%
Nc1c2c(nc3ccccc13)CCC[C@H]2O -40.4%

Potency, active:
Nc1nc(SCc2ccc([N+](=O)[O-])cc2)c2ncn([C@@H]3O[C@@H](CO)[C@@H](O)[C@H]3O)c2n1 25.1 µM
O=S(=O)(NCCNC/C=C\c1ccc(Br)cc1)c1cccc2cnccc12 14.1 µM
